Experimental findings from PubChem BioAssay (NCATS) are described below.

Each structure is given as a SMILES string. Records with an inconclusive call do not appear. Active and inactive are the calls of the source. The call rests on the fitted dose curve; in most records, active means well fitted curve in the direction sought with a large enough effect; inconclusive means small, poorly fitted or top-dose-only effect, or another doubt; inactive means no such curve, though single readings can be large; an effect the other way counts as inactive or inconclusive.

Assay [1] in a line: qHTS of pediatric cancer cell lines to identify multiple opportunities for drug repurposing: Primary screen for TC32 cells (AID 1347089). Further: nearly all actives have a fitted effect of over 60% in size. Further: potency means the concentration at half of the fitted maximal effect. Put shortly:
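Luminescent ATP read-out (CellTiter-Glo) of metabolically active TC32 cells after 48 h exposure. Concentration-response curves came from 11-point (MIPE, 0.78 nM–46 µM) or 8-point (NPC, 0.59 nM–46 µM) primary titrations; follow-up used 11 points.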
A general note: qHTS replaces the single test concentration by a dilution series.

Assay [2] can be described thus: qHTS of pediatric cancer cell lines to identify multiple opportunities for drug repurposing: Primary screen for SJ-GBM2 cells (AID 1347091). Further: potency means the concentration at half of the fitted maximal effect. An outline of the steps: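 Cell viability, CellTiter-Glo luminescence; 500-1,000 cells/well, 8- or 11-point titration, 48 h compound exposure at 37 degrees C, 5% CO2. Controls: DMSO neutral, bortezomib 2.3 µM final as positive.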

Assay [3] in a line: qHTS of pediatric cancer cell lines to identify multiple opportunities for drug repurposing: Primary screen for A673 cells (AID 1347092). Further: potency means the concentration at half of the fitted maximal effect; nearly all actives have a fitted effect of over 45% in size. An outline of the steps:
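Cell viability of A673 measured by CellTiter-Glo ATP luminescence after 48 hours compound exposure. Dilution series spanned 0.78 nM to 46 µM (MIPE, 11-point) or 0.59 nM to 46 µM (NPC, 8-point); bortezomib 2.3 uM positive control.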

Assay [4] can be described thus: qHTS of pediatric cancer cell lines to identify multiple opportunities for drug repurposing: Primary screen for SK-N-MC cells (AID 1347093). Further: potency means the concentration at half of the fitted maximal effect. Put shortly: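 Metabolically active cells were quantified by ATP-dependent luminescence (CellTiter-Glo, 15 min at room temperature) following 48 h treatment. Cells had been plated at 500-1,000 per well and settled for 5 h beforehand.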

The nature of assay [5]: qHTS of pediatric cancer cell lines to identify multiple opportunities for drug repurposing: Primary screen for NB-EBc1 cells (AID 1347095). Further: potency means the concentration at half of the fitted maximal effect. An outline of the steps:
(§1)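 Cells seeded at 500-1,000 cells/well in growth media, rested 5 hours at 37 degrees C, 5% CO2, then dosed; MIPE compounds at 11-point (from 0.78 nM) and NPC at 8-point (from 0.59 nM) final concentrations. Viability by CellTiter-Glo luminescence after 48 hours.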

A short description of assay [6]: qHTS of pediatric cancer cell lines to identify multiple opportunities for drug repurposing: Primary screen for U-2 OS cells (AID 1347096). Further: nearly all actives have a fitted effect of over 50% in size. Put shortly:
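Cells (500-1,000/well) rested 5 h, then received compounds for 48 h; metabolically active cells were measured by CellTiter-Glo luminescence. Final concentrations spanned up to 46 µM (MIPE, 11-point) or 0.59 nM-46 µM (NPC, 8-point) in primary screens, 11-point in follow-ups.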

The nature of assay [7]: qHTS of pediatric cancer cell lines to identify multiple opportunities for drug repurposing: Primary screen for Saos-2 cells (AID 1347097). Further: nearly all actives have a fitted effect of over 40% in size. Further: potency means the concentration at half of the fitted maximal effect. An outline of the steps:
as §1

The nature of assay [8]: qHTS of pediatric cancer cell lines to identify multiple opportunities for drug repurposing: Primary screen for BT-37 cells (AID 1347094). Further: potency means the concentration at half of the fitted maximal effect. An outline of the steps:
as §1

Consider `CCCCCNC(=O)N1CCC(CN(Cc2ccc(Cl)cc2)Cc2ccc([N+](=O)[O-])s2)C1` (stereo not given), for which the Potency result in assay [1] and in assay [2] was “inactive” each time. For the same compound, the Potency in assay [3] was 23.5 µM (active); in assay [4] it was 9.35 µM (active); in assay [5], 26.4 µM (active).
Regarding `O=c1c(O)c(-c2ccc(O)cc2)oc2cc(O)cc(O)c12`, the Potency entry in assay [1], in assay [6] and in assay [7] was “inactive” each time. Besides, the Potency in assay [2] is 14.8 µM (active); in assay [3], 14.8 µM (active); in assay [4], 11.8 µM (active); in assay [5], 9.35 µM (active).
In the case of `Nc1ncnc2c1ncn2[C@@H]1O[C@H](CO)C[C@@H]1O`, the Potency entry in assay [1], in assay [2], in assay [8], in assay [6] and in assay [7] was “inactive” throughout.
In the case of `CC[C@]1(O)C[C@@H]2CN(CCc3c([nH]c4ccccc34)[C@@](C(=O)OC)(c3cc4c(cc3OC)N(C=O)[C@@H]3C45CCN4CC=C[C@](CC)([C@H]45)[C@@H](OC(C)=O)[C@]3(O)C(=O)OC)C2)C1` (stereo not given in full), the Potency result in assay [1], in assay [8], in assay [6] and in assay [7] was “inactive” in each case. Moreover, the Potency in assay [4] is 20.9 µM (active).
With `Cc1cccc(Nc2nc(-c3ccncc3)cs2)c1`, the Potency result in assay [1], in assay [4], in assay [6] and in assay [7] was “inactive” each time. Besides, the Potency in assay [2] is 16.6 µM (active).
As for `C[C@@H]1CCN(C(=O)CC#N)C[C@H]1N(C)c1ncnc2[nH]ccc12`, the Potency result in assay [1], in assay [2], in assay [4], in assay [8], in assay [5] and in assay [6] was “inactive” each time. The Potency result in assay [7] was “inactive”.
On to `CCOC(CN1C(=O)[C@](CC(=O)Nc2ccc(C)cc2)(NC(=O)Nc2ccc(C)cc2)c2ccccc21)OCC`, for which the Potency entry in assay [1] and in assay [6] was “inactive” in each case. Also, the Potency is 29.6 µM (active) in assay [3] and 11.8 µM (active) in assay [4].
In the case of `NC(=O)c1cccc(-c2cc(Nc3ccc(OC(F)(F)F)cc3)ncn2)c1`, the Potency entry in assay [1], in assay [4], in assay [8], in assay [5] and in assay [6] was “inactive” each time.
Take `C[C@]12CCC3c4ccc(O)cc4CCC3C1CCC2=O` (stereo not given in full): the Potency entry in assay [1], in assay [4], in assay [8], in assay [5] and in assay [6] was “inactive” throughout.
For the compound `O=C(NCc1ccncc1)C12C[C@H]3C[C@@H](C1)CC(c1ccc(Cl)cc1)(C3)C2`, the Potency entry in assay [1] was “inactive”. The Potency in assay [3] is 7.43 µM (active); in assay [4] it was 0.526 µM (active); in assay [5], 18.7 µM (active); in assay [7] it was 11.8 µM (active).
For the compound `C=CCc1ccc(O)c(-c2ccc(O)c(CC=C)c2)c1`, the Potency entry in assay [1], in assay [5] and in assay [6] was “inactive” each time. For the same compound, the Potency in assay [3] was 23.5 µM (active); in assay [4] it was 23.5 µM (active); in assay [7] it was 18.7 µM (active).
As for `Cc1ccc(/C=N/NC(=O)c2ccccc2Oc2ccccc2)o1`, the Potency entry in assay [1] and in assay [6] was “inactive” in each case. Besides, the values for the Potency in assay [4] and in assay [5] were 16.6 µM (active) and 23.5 µM (active), respectively.
For `CO[C@H]1C(=O)[C@]2(C)[C@@H](OC)C[C@H]3OC[C@@]3(OC(C)=O)[C@H]2[C@H](OC(=O)c2ccccc2)[C@]2(O)C[C@H](OC(=O)[C@H](O)[C@@H](NC(=O)OC(C)(C)C)c3ccccc3)C(C)=C1C2(C)C`, the Potency in assay [1] was 1.47 µM (active); in assay [3], 0.001 µM (active); in assay [4] it was 29.6 µM (active); in assay [7], 0.001 µM (active). Moreover, the Potency entry in assay [6] is “inactive”.
Consider `CN(C)Cc1ccc(-c2nc3cccc4c3n2CCNC4=O)cc1`, for which the Potency entry in assay [1] and in assay [6] was “inactive” each time. Moreover, the Potency in assay [3] is 11.8 µM (active); in assay [4] it was 11.8 µM (active); in assay [5], 16.6 µM (active).
Regarding `CCOc1ccc(Nc2nc(-c3c(C)nc4ccccn34)cs2)cc1`, the Potency was 0.165 µM (active) in assay [1], 0.003 µM (active) in assay [3] and 0.0047 µM (active) in assay [4]. In addition, the Potency entry in assay [6] and in assay [7] was “inactive” throughout.
As for `CC(C)(C)C(=O)Oc1ccc2c(c1)nc(NC(=O)c1cccc([N+](=O)[O-])c1)n2CCCO`, the Potency result in assay [1], in assay [6] and in assay [7] was “inactive” each time. Moreover, the Potency in assay [3] was 11.8 µM (active); in assay [4] it was 20.9 µM (active).
Consider `COC(=O)C1=CO[C@@H](O)[C@@H]2C(CO)=CC[C@@H]12`, for which the Potency entry in assay [1], in assay [8], in assay [6] and in assay [7] was “inactive” in each case. The Potency in assay [4] is 29.6 µM (active).
As for `Nc1ncnc2c1nc(Cl)n2[C@@H]1O[C@H](CO)[C@@H](O)[C@@H]1O`, the Potency entry in assay [1], in assay [5] and in assay [7] was “inactive” in each case. Moreover, the Potency was 11.8 µM (active) in assay [2] and 26.4 µM (active) in assay [4].
Regarding `CC(C)=CC[C@@H](O)C1=CC(=O)c2c(O)ccc(O)c2C1=O`, the Potency entry in assay [1] and in assay [6] was “inactive” throughout. In addition, the Potency was 1.05 µM (active) in assay [4], 13.7 µM (active) in assay [8], 0.743 µM (active) in assay [5] and 18.7 µM (active) in assay [7].
For the compound `Clc1cc(Cl)cc(CNc2ncncc2-c2ccc3c(c2)OCO3)c1`, the Potency entry in assay [1] and in assay [6] was “inactive” throughout. Further, the Potency in assay [2] was 18.7 µM (active); in assay [4], 13.2 µM (active); in assay [5], 11.8 µM (active); in assay [7] it was 16.6 µM (active).
With `COc1ccc(C2Sc3ccccc3N(CCN(C)C)C(=O)C2OC(C)=O)cc1` (stereo not given), the Potency entry in assay [1], in assay [2], in assay [8], in assay [5] and in assay [6] was “inactive” in each case.
Regarding `OC[C@H]1O[C@@H](n2cnc3c2NC=NC[C@@H]3O)C[C@H]1O`, the Potency result in assay [1], in assay [2], in assay [8], in assay [5], in assay [6] and in assay [7] was “inactive” throughout.
For the compound `NC(=O)[C@@H](CCC(F)(F)F)N(Cc1ccc(-c2ncon2)cc1F)S(=O)(=O)c1ccc(Cl)cc1`, the Potency entry in assay [1], in assay [5] and in assay [6] was “inactive” throughout. Besides, the Potency in assay [4] is 23.5 µM (active).
Regarding `OC[C@H]1O[C@@H](Oc2cc(O)cc(C=Cc3ccc(O)cc3)c2)[C@H](O)[C@@H](O)[C@H]1O`, the Potency entry in assay [1], in assay [5], in assay [6] and in assay [7] was “inactive” in each case. The Potency in assay [3] is 9.35 µM (active).
For the compound `CC(C)(C)c1cc(C(=O)O)c(NC(=O)Nc2ccc3[nH]ncc3c2)s1`, the Potency result in assay [1], in assay [8], in assay [5] and in assay [6] was “inactive” each time. In addition, the Potency in assay [4] is 23.5 µM (active).
